Several values for one entry are separate records, joined by “and”; a condition that tells them apart may be missing. Equal values may be shown once. Results filed as inconclusive are left out. Unmarked numbers belong to inactive results. Activity calls are given as the source filed them. The call rests on the fitted dose curve; in most records, active means well fitted curve in the direction sought with a large enough effect; inconclusive means small, poorly fitted or top-dose-only effect, or another doubt; inactive means no such curve, though single readings can be large or run the other way.
On the % scale 0 is the no-effect control and ±100 the full control effect; potency means the concentration at half of the fitted maximal effect.

This assay in a line: qHTS Assay for Identifying Gametocytocidal Compounds (AID 743244).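 On max response: actives lower the fluorescent signal which means gametocytes are killed.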 To be noted: P. falciparum 3D7 stage III-V gametocytes, alamarBlue, 72 h; max response: hits give low values. An excerpt: Malaria cases and deaths have dropped 50% in 29 countries since 2000 due to the combined effects of long-lasting insecticidal bednets, indoor residual spraying, and artemisinin-based combination therapies (ACTs). This success has raised hopes for malaria eradication and consequently stimulated interest in developing new reagents that block gametocyte transmission such as novel and safe gametocytocidal drugs. However, previous drug development efforts have focused primarily on the asexual parasites that cause symptoms, but not malaria transmission. Consequently, patients can remain infectious for weeks after the clearance of asexual parasites and clinical symptoms. To be transmitted from person to person via a mosquito, the parasites must switch from asexual to sexual development and produce male and female gametocytes. Malaria gametocytes consist of five stages (I, II, III, IV and V). The late stage gametocytes (III, IV and V) are difficult to be cultured in vitro and the long lifespan of mature gametocytes allows them being transmitted from host to mosquitoes unless they are completely eliminated by gametocytocidal agents. To identify gametocytocidal compounds which are capable of killing late stage P. falciparum gametocytes, a high throughput gametocyte viability assay was employed. This assay uses oxidoreduction indicator, alamarBlue, as a general measure of metabolic activity of gametocytes. Within live cells, the nonfluorescent resazurin is reduced to resorufin, a bright red fluorescence dye. Fluorescence decreases upon treatment of gametocytocidal compounds. P. falciparum gametocyte (3D7 strain) was used in this study.
The 1536-well gametocycidal viability assay was based on the previous method of Tanaka et al. Stage III-V gametocytes were tested against three compound libraries, including 4265 compounds from NCGC pharmaceutical collection, 400 from Malaria Box library, and 550 from an internal collection of kinase inhibitors. Briefly, 2.5 ul/well incomplete medium was dispensed into each well of 1,536-well plates using the Multidrop Combi followed by 23 nl compound transferring using the NX-TR Pintool (WAKO Scientific Solutions, San Diego, CA). Then, 2.5 ul/well of gametocytes was dispensed with a seeding density of 20,000 cells/well using the Multidrop Combi. The assay plates were incubated for 72 h at 37C with 5% CO2. After addition of 5 ul/well of 2X AlamarBlue dye (Life Technologies, cat. no. DAL1100), the plates were incubated for 24 h at 37C with 5% CO2 and then were read in a fluorescence detection mode (Ex = 525 nm, Em = 598 nm) on a ViewLux plate reader (PerkinElmer).
For orientation: In qHTS, concentration-response curves come from the screen itself.
As for `CCCCCCCC[N+](C)(C)CCCCCCCC`, the Potency is 7.94 µM (active) and 8.91 µM (active).
On to `Nc1c(S(=O)(=O)O)cc(Nc2ccc(Nc3nc(Cl)nc(Nc4ccc(S(=O)(=O)O)cc4)n3)c(S(=O)(=O)O)c2)c2c1C(=O)c1ccccc1C2=O`, for which the max response is 27.3%.
As to `CN(CC(=O)N1CCOCC1)Cc1c(Cl)cccc1NC(=O)c1ccccc1`, the max response was -0.892%.
Still for that read-out and setting: then `CCCCCCCCCCCCCCCCSCC(COC)COP(=O)([O-])OCC[N+](C)(C)C` (configuration not stated), with -10.5%; and `Cc1cccc(/C=C/c2ccccc2)n1`, with 6.48%; and `NCCNCCN`, with 9.59%.
Same read-out and setting: then `CC1(C)N=C(N)N=C(N)N1c1ccc(Cl)cc1`, with -2.29%; and `N#C/C(=C\c1ccc(O)c(O)c1)C(=O)Nc1ccccc1`, with 12.5%.
`CCC(=O)O[C@H]1CC[C@H]2[C@@H]3CCc4cc(O)ccc4[C@H]3CC[C@]12C`: the max response was 3.09%.
As for `N[C@@H](C(=O)N[C@@H]1C(=O)N2C(C(=O)O)=C(CSc3cn[nH]n3)CS[C@H]12)c1ccc(O)cc1`, the max response is -0.063%.
Same read-out and setting: then `O=Nc1c(-c2c(O)[nH]c3ccccc23)[nH]c2ccccc12`, with 1.55%.
Turning to `CC[C@@]1(O)C[C@H](O[C@H]2C[C@H](N(C)C)[C@H](O[C@H]3C[C@H](O)[C@H](O[C@H]4CCC(=O)[C@H](C)O4)[C@H](C)O3)[C@H](C)O2)c2c(cc3c(c2O)C(=O)c2c(O)cccc2C3=O)[C@H]1C(=O)OC`, the Potency is 0.112 µM (active).
Turning to `C1CCC(N=C(NC23CC4CC(CC(C4)C2)C3)N2CCOCC2)CC1`, the max response is 10.5%.
On to `COc1cc([C@@H]2c3cc4c(cc3C(O[C@@H]3O[C@@H]5CO[C@@H](C)O[C@H]5[C@H](O)[C@H]3O)C3COC(=O)[C@@H]32)OCO4)cc(OC)c1OP(=O)(O)O` (some centres not stated), for which the max response is 4.76% and -12.7%.
In the case of `Nc1ccc(N)c([N+](=O)[O-])c1`, the Potency was 39.8 µM (active).
Turning to `CCc1ccc(/C=C2/SC(=S)NC2=O)cc1`, the max response is 30.7%.
The same measure, in the same setting: then `C[N+]1(C)CCN(CC(O)(c2ccccc2)C2CCCCC2)CC1` (configuration not stated), with -2.89%; and `CCCCCCC(=O)O[C@H]1CC[C@H]2[C@@H]3CCc4cc(O)ccc4[C@H]3CC[C@]12C`, with -2.62%.
Consider `S=C(Nc1ccccc1)Nc1nccs1`, for which the Potency is 1.58 µM (active).
In the case of `C[C@H](Cc1ccccc1)Nc1ncnc2c1ncn2[C@@H]1O[C@H](CO)[C@@H](O)[C@H]1O`, the max response is -7.31%.
Same read-out and setting: then `C#C[C@]1(OC(C)=O)CC[C@H]2[C@@H]3CCC4=CC(=O)CC[C@@H]4[C@H]3CC[C@@]21C`, with -3.45%.
Same read-out and setting: then `C=C1/C(=C\C=C2/CCC[C@]3(C)[C@@H]([C@H](C)OCCC(C)(C)O)CC[C@@H]23)C[C@@H](O)C[C@@H]1O`, with -1.53%; and `CCNC(=O)[C@@H]1CCCN1C(=O)[C@H](CCCN=C(N)N)NC(=O)[C@H](CC(C)C)NC(=O)[C@@H](CC(C)C)NC(=O)[C@H](Cc1ccc(O)cc1)NC(=O)[C@H](CO)NC(=O)[C@H](Cc1c[nH]c2ccccc12)NC(=O)[C@H](Cc1cnc[nH]1)NC(=O)[C@@H]1CCC(=O)N1`, with 2.85%.
Still for that read-out and setting: then `N#C[C@@H]1C[C@@H]2C[C@@H]2N1C(=O)[C@@H](N)C12CC3CC(CC(O)(C3)C1)C2`, with -8.8%; and `CCOC(=O)CCC(=O)O[C@H]1[C@H](O[C@@H]2[C@@H](C)[C@H](O[C@H]3C[C@@](C)(OC)[C@@H](O)[C@H](C)O3)[C@@H](C)C(=O)O[C@H](CC)[C@@](C)(O)[C@H](O)[C@@H](C)C(=O)[C@H](C)C[C@@]2(C)O)O[C@H](C)C[C@@H]1N(C)C`, with -6.05%.
With `C/C1=C2N=C(/C=C3N=C(/C(C)=C4\[N-]C(C(CC(N)=O)C4(C)CCC(=O)NCC(C)OP(=O)([O-])OC4C(CO)OC(n5cnc6cc(C)c(C)cc65)C4O)C4(C)N=C1C(CCC(N)=O)C4(C)CC(N)=O)C(CCC(N)=O)C\3(C)C)C(CCC(N)=O)C/2(C)CC(N)=O.[CH3-].[Co+3]` (configuration not stated), the Potency was 22.4 µM (active).
As for `CCOC(=O)CN[C@@H](C(=O)N1CC[C@H]1C(=O)NCc1ccc(/C(N)=N/O)cc1)C1CCCCC1`, the max response is 9.4%.

These data come from PubChem BioAssay (NCATS).
